Source: PubChem BioAssay
Mito fusion act: inhibitors of mitochondrial division or activators of mitochondrial fusion; Potency, µM (titrated, usually from 46.1 µM), without a hit: at the top dose growth rescue (activation), hits mostly activators; hit rate 0.23% among 320,000; S. cerevisiae fusion-defective mutant growth rescue, CellTiterGlo 48 h; AID 485298; further: % of control where 0% means no effect; nearly all actives have a fitted effect of over 45% in size
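Read-out: ATP-based luminescence (CellTiterGlo, 10 min ambient) reporting growth of fusion-defective ts yeast after 48 hours at 37C on glycerol/ethanol YPEG medium in the presence of compound.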
TrxR1 inh: blocks rat thioredoxin reductase 1. hit rate 1% among 390,000. O89049. Potency, µM (series often up to 114 µM), without a hit: top-dose activity change, negative = inhibition, most hits filed as inhibitors. AID 588453. recombinant rTrxR1, NADPH fluorescence consumption, selenite substrate; further: on the % scale 0 is the no-effect control and ±100 the full control effect; nearly all actives have a fitted effect of over 65% in size
Target sequence (O89049 whole entry, looked up): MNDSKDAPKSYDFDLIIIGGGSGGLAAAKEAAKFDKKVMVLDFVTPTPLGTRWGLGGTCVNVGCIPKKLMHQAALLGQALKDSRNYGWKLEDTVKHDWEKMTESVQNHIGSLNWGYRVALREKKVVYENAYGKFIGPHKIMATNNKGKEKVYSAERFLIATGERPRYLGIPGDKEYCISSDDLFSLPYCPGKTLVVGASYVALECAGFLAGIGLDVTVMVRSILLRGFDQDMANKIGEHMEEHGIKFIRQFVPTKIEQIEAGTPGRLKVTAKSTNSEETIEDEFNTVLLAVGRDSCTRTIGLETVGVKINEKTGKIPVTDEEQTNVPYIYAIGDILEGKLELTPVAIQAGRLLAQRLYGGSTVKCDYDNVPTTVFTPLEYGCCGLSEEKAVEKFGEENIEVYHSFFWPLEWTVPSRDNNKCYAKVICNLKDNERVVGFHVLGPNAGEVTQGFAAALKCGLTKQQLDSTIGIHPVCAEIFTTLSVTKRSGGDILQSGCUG
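Rat TrxR1 (90 nM in the dispensed reagent) was pre-reduced with 400 uM NADPH for 5 min at room temperature, then incubated with compound for 15 min. After 400 uM selenite was added, NADPH fluorescence (Ex 340/Em 450 nm) was followed for 8 min.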
IDH1 R132H inh: blocks human mutant IDH1 R132H enzyme. Potency, µM (highest dose often 76.6 µM), for inactives: at the top dose activity change, negative = inhibition, actives largely listed as inhibitors. AID 602179. O75874. hit rate 0.093% among 390,000. IDH1-R132H enzyme, NADPH consumption, diaphorase/resazurin fluorescence; further: on the % scale 0 is the no-effect control and ±100 the full control effect; nearly all actives have a fitted effect of over 65% in size
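IDH1-R132H (0.5 ug/mL dispensed) in pH 7.5 Tris buffer was preincubated 30 min with compound, then given a substrate mix of 0.016 mM NADPH and 2 mM alpha-KG for 80 min at room temperature; remaining NADPH was read by diaphorase/resazurin fluorescence.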
A549 tox: counter-screen for Nrf2 inhibitors: cytotoxicity in A549 cells; A549 ARE-Fluc cells, CellTiter-Fluor viability, 18-24 h; Potency, µM (top dose mostly 46 µM), for inactives: top-dose activity change, negative = cytotoxicity, most hits filed as inhibitors; hit rate 0.16% among 390,000; AID 504648; further: on the % scale 0 is the no-effect control and ±100 the full control effect
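A549 ARE-Fluc cells in 5% FBS OPTI-MEM, 5000 cells/well, rested 2 h then exposed to compounds in concentration-response for 18-24 h at 37 °C. Viability by CellTiter-Fluor fluorescence (Ex 405/Em 525) after 30 min; luciferase luminescence (BugLite, 15 min, RT) read afterwards.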
Nrf2 inh: Nrf2 pathway inhibition; A549 ARE-Fluc reporter, luciferase luminescence, 18-24 h; Potency, µM (highest dose often 46 µM), without a hit: at the highest dose activity change, negative = inhibition, most hits filed as inhibitors; hit rate 2.1% among 360,000; AID 504444; further: on the % scale 0 is the no-effect control and ±100 the full control effect; nearly all actives have a fitted effect of over 60% in size
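Nrf2 activity is the BugLite luminescence, read 15 min after reagent at room temperature, following CellTiter-Fluor cytotoxicity readout (30 min, 37C). Compound titrations were applied for 18-24 h to 5000 A549 ARE_Fluc cells/well in 5% FBS OPTI-MEM.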
TrxR1 substrate: is turned over as a substrate by rat TrxR1; O89049; purified TrxR1 substrate turnover, NADPH consumption readout; Potency, µM (series often up to 114 µM), for inactives: at the highest dose activity change, negative = substrate turnover; hit rate 0.01% among 390,000; further: on the % scale 0 is the no-effect control and ±100 the full control effect; nearly all actives have a fitted effect of over 50% in size
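Rat TrxR1, dispensed at 90 nM, was prereduced with 400 uM NADPH (final) for 5 min at ~22 deg C, then incubated with compound 15 min before 400 uM selenite. A first-read NADPH fluorescence drop versus no-compound background flagged substrates.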
Numbers without * were called inactive; ? = inconclusive; . = no result shown; [ ] = dose if it differs, or a comment. Sampled rows, rich in hits. Any-hit rate of the full collection: about 3.1%. The call rests on the fitted dose curve; in most records, active means well fitted curve in the direction sought with a large enough effect; inconclusive means small, poorly fitted or top-dose-only effect, or another doubt; inactive means no such curve, though single readings can be large; an effect the other way counts as inactive or inconclusive. Potency means the concentration at half of the fitted maximal effect.

SMILES | Mito fusion act | TrxR1 inh | IDH1 R132H inh | A549 tox | Nrf2 inh | TrxR1 substrate
O=Cc1ccc(O)cc1 | . | -8% | . | . | . | -7%
COC(=O)c1cnc(NCc2ccc(F)cc2)c2ccccc12 | . | -12%[57.1 µM] | 15% | 12% | . | 10%[57.1 µM]
CC1CCCN(S(=O)(=O)c2ccc(C(=O)Nc3nnc(-c4ccccn4)o3)cc2)C1 (stereo unspecified) | 10% | 1% | -6% | 0% | 13µM* | -8%
COc1cc(OCc2ccccc2)c(C(=O)/C=C/c2ccc3c(c2)OCO3)c(OC)c1OC | . | 12% | 0% | 0% | 21µM* | -5%
CCOc1ccc(N(C(=O)Cn2nnc3ccccc32)C(C(=O)NCc2ccccc2)c2ccc(OC)cc2)cc1 (stereo unspecified) | . | 28% | -3% | -15% | -2% | 18%
CSc1ccc(C2C(C#N)=C(N)N(c3ccccc3)C3=C2C(=O)CCC3)cc1 (stereo unspecified) | 5% | 6%[57.1 µM] | -2% | 1% | . | 6%[57.1 µM]
O=C1C=C(NCCc2cc(Br)c(O)c(Br)c2)C(=O)c2ncccc21 | . | -40%[57.1 µM] | 15% | 23µM* | ? | -3%[11.4 µM]
COC(=O)c1ccc(C2C=C(c3ccc(Cl)cc3)Nc3nc4ccccc4n32)cc1 (stereo unspecified) | . | -7%[57.1 µM] | -18% | 5% | . | -10%[57.1 µM]
Cc1ccc(C2C=C(c3ccc(Cl)cc3)Nc3nc(NC(=O)c4ccco4)nn32)cc1 (stereo unspecified) | . | 40µM* | 12% | 11% | -9% | 9%
COc1ccc(S(=O)(=O)NCC(c2ccco2)S(=O)(=O)c2cccs2)cc1C (stereo unspecified) | . | ? | 7% | 1% | . | 2%[57.1 µM]
Nc1c(S(=O)(=O)c2ccccc2)c2nc3ccccc3nc2n1CCN1CCOCC1 | 1% | 3% | -5% | 0% | -13% | 56%
O=c1cc(O)c2c([nH]1)CCC2 | . | 23% | . | . | . | 6%[0.0914 µM]
COCCN(Cc1cc2cc3c(cc2nc1Cl)OCO3)C(=O)Nc1ccc(OC)cc1 | -21% | 4% | 1% | -7% | 7.3µM* | 3%
COc1cccc(NC(=O)C2CCC(CNS(=O)(=O)c3ccc4c(c3)CC(C)N4C(C)=O)CC2)c1 (stereo unspecified) | -12% | 0% | 0% | 0% | 21µM* | -6%
COC(=O)c1c(C)oc(C)c1S(=O)(=O)NCC1CC1 | 4% | 9%[57.1 µM] | 3% | -1% | 4% | 9%[57.1 µM]
CCc1ccc(C2=C(C)C(N3CCC(C(=O)NCCc4ccco4)CC3)=NS2(=O)=O)cc1 | . | 7%[57.1 µM] | 19% | -4% | ? | 2%[57.1 µM]
COc1cc(CN2c3ccc(Br)cc3C(=O)CS2(=O)=O)cc(OC)c1 | . | ? | . | . | . | -5%
CC(=O)SC(C[N+](=O)[O-])c1cn(C(C)=O)c2ccccc12 (stereo unspecified) | -12% | 18µM* | -5% | -17% | 19% | 2%
COc1ccccc1NC(=O)c1sc2nc(C)c(C(=O)Nc3ccc(C)cc3C)c(-c3ccco3)c2c1N | . | -7% | -6% | 11% | ? | -11%
COc1ccc(OC)c2cc3ccccc3cc12 | . | ? | -19% | -15% | 0% | -1%
CCOc1ccccc1CNC(=O)c1cc(-c2ccc(Cl)s2)nc2ccccc12 | . | 37% | -10% | -5% | -1% | 86%
COc1cccc(CNC(=O)Cn2c(SCC(=O)Nc3ccc(C)c(C)c3)nc3ccccc32)c1 | . | 14%[57.1 µM] | 22% | -4% | . | 6%[57.1 µM]
COCCNc1nc2c(c(=O)n(C)c(=O)n2C)n1Cc1c(F)cccc1Cl | . | 16% | 14% | -7% | 18µM* | 7%
O=C(c1ccc2c(=O)n(-c3ccccc3)c(=S)[nH]c2c1)N1CCN(c2ccccc2)CC1 | -8% | -9% | -7% | -18% | ? | -1%
Oc1ccc(/C=N/Nc2nc(N3CCCCCC3)nc(N3CCCCCC3)n2)c(O)c1 | 3% | 12%[57.1 µM] | 8% | -18% | 15µM* | -6%[57.1 µM]
SMILES | Mito fusion act | TrxR1 inh | IDH1 R132H inh | A549 tox | Nrf2 inh | TrxR1 substrate
COCC(C)n1c(SCC(=O)N2CC(=O)Nc3ccccc32)nc2ccccc2c1=O (stereo unspecified) | 2% | 18% | 1% | 8% | ? | 6%
O=C(CNC(=O)c1ccccc1)OC(Cc1ccccc1)C(=O)Nc1cc(C(F)(F)F)ccc1Cl (stereo unspecified) | . | . | . | 2% | -3% | .
CCCn1c(/C=C/c2ccco2)nc2ccccc21 | -5% | 50µM* | 5% | -3% | ? | 14%
O=[N+]([O-])c1cccc(S(=O)(=O)NCc2ccncc2)c1 | 2% | 3% | -5% | ? | 7.3µM* | -2%
CC1CCCCN1c1nnc(NC(=O)Nc2ccccc2F)s1 (stereo unspecified) | . | 14% | -9% | -25% | 21µM* | 0%
CC[C@@H](C)[C@H](NC(=O)OC(C)(C)C)c1nnc(S(=O)(=O)Cc2cc(C)ccc2C)o1 | -16% | 1.1µM* | 11% | ? | ? | -3%
Cc1cc(S(=O)(=O)Nc2ccc3cn[nH]c3c2)c(C)cc1Cl | 11µM* | 0% | 3% | -3% | ? | -11%
Cc1cccc(-n2c(SCC(=O)N3CC(=O)Nc4ccccc43)nc3ccccc3c2=O)c1 | -2% | 8%[57.1 µM] | -3% | -7% | ? | -5%
CCOC(=O)c1ccc(NC(=O)c2ccc(CN3CCOCC3)cc2)cc1 | 10% | 4% | 7% | ? | 5.2µM* | 4%
CCOC(=O)c1ccc(N=Cc2nc(-c3ccccc3)oc2OC(C)=O)cc1 | -3% | 2µM* | 1% | -1% | -12% | -2%
C#CC[N+]1(CC#Cc2ccccc2)CCCCC1 | 0% | 28%[57.1 µM] | 2% | -3% | -14% | -10%[57.1 µM]
Cc1ccc(NS(=O)(=O)c2ccc(NC(=O)N3CCCC3)cc2)cc1C | . | 16%[57.1 µM] | 0% | 13% | . | -2%[57.1 µM]
Cc1ccc2ncc(C(=O)Nc3ccc(F)cc3F)c(=O)n2c1 | . | -6% | -11% | 2% | ? | -8%
O=C(NCc1cccs1)C(=O)NCC(c1ccco1)N1CCN(c2ccccc2F)CC1 (stereo unspecified) | 5% | 18% | 1% | 10% | 21µM* | 3%
CN(CC(=O)Nc1ccccc1Cl)C(=O)c1cccc(S(=O)(=O)N2CCN(c3ccccc3)CC2)c1 | . | 14% | 8% | -20% | 21µM* | -1%
CC(=O)OCCNc1cc(SCc2ccco2)c2nonc2c1[N+](=O)[O-] | 19% | 22µM* | 6% | -11% | 6% | -9%
CCCC(=O)OCCNc1cc(SCCC(=O)OC)c2nonc2c1[N+](=O)[O-] | 0% | 10µM* | -3% | -24% | -7% | -12%
O=S(=O)(c1ccc2c(c1)OCCO2)C1CCC(O)CC1 (stereo unspecified) | -6% | . | . | . | . | .
CCc1ccc(N(CC)C(=O)Cn2cnc3sc(C)c(S(=O)(=O)N4CCN(c5ncccn5)CC4)c3c2=O)cc1 | . | 3% | -4% | 2% | 8% | -2%
